# Sampled rows, rich in hits. Any-hit rate of the full collection: about 19%.
# Pf growth 48h = P. falciparum growth inhibition at 48 hours (one generation) | P. falciparum luciferase growth in erythrocytes, 48 h | Potency, µM (top dose mostly 28.7 µM), actives largely listed as inhibitors | 310,000 compounds, 5.9% hits | AID 504832
#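 Erythrocytes infected with P. falciparum carrying an integrated firefly luciferase reporter (2% hematocrit, 0.1% parasitemia final) were exposed to compounds in RPMI 1640 with 0.5% Albumax at 37 C, 5% CO2. Growth inhibition was scored as reduced luminescence.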
# Pf growth 96h = P. falciparum growth inhibition at 96 hour, primary screen for plastid delayed-death inhibitors; P. falciparum luciferase reporter growth, 96 h; Potency, µM (series often up to 28.7 µM), hits mostly inhibitors; 320,000 compounds, 6.9% hits; AID 504834
#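 Compounds incubated with erythrocytes infected by luciferase-expressing P. falciparum (2% hematocrit, 0.05% parasitemia final) for 96 hours, 37 C in 5% CO2. Growth inhibition scored as decreased luciferase luminescence.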
# Lassa entry inh = inhibitors of Lassa virus binding or cell entry. Potency, µM (highest dose often 37.9 µM), actives largely listed as inhibitors. 300,000 compounds, 1.2% hits. Lassa virus pseudotype entry inhibition, cell reporter; calls by dose curve; tested in HEK293 cells; also: nearly all actives have a fitted effect of over 50% in size
# Shiga inhibitor = Shiga toxin inhibition | Vero cells, Shiga toxin protein synthesis inhibition reporter | 290,000 compounds, 9.2% hits | inhibition, % at 38.7 µM; in the data active = inhibition mostly above about 28%, no sharp cut-off; inactive = mostly below about 43%
# Cycloheximide cs = affects cycloheximide protein synthesis inhibition readout, counter-screen | cell reporter, cycloheximide protein synthesis inhibition counterscreen | max response, % | 300,000 compounds, 12% hits | AID 2314; in the data active = max response mostly above about 13%, no sharp cut-off; inactive = mostly below about 14%; also: read at 38.3 µM for the half of the compounds with a filed dose
# MARV entry inh = Marburg virus entry inhibition; Marburg virus pseudotyped entry inhibition, cell reporter; Potency, µM (highest dose often 37.8 µM), most hits filed as inhibitors; 300,000 compounds, 1.8% hits; AID 540276; calls by dose curve; tested in HEK293 cells
# Numbers stand for hits; – = inactive; ? = inconclusive; · = no result given. Unless noted, calls follow the shape of the dose curve; as a rule, active = well fitted inhibition curve with a large enough effect; inconclusive = small, poorly fitted or top-dose-only effect, or another doubt; inactive = no such curve, though single readings can be large or run the other way.
SMILES,Pf growth 48h,Pf growth 96h,Lassa entry inh,Shiga inhibitor,Cycloheximide cs,MARV entry inh
COc1ccc(S(=O)(=O)N2CCCCC2)cc1C(=O)N1CCCC1,–,2.3µM,–,–,–,–
O=C(NCc1ccco1)Nc1cccs1,–,–,?,–,–,–
COC(=O)CCC(=O)Nc1ccccc1C(N)=O,–,–,?,–,–,–
CCCCSCCCNC(=O)c1cn(C)c2ccc(S(=O)(=O)N3CCCCC3)cc2c1=O,·,·,–,·,·,–
Cc1cc(C)cc(NC(=O)COC(=O)COc2ccc(N(C)S(=O)(=O)c3cccs3)cc2)c1,·,·,–,·,·,–
Cc1cc(=O)oc2c3c(cc(OCC(=O)NC(C)C)c12)OC(C)(C)CC3,9.3µM,?,–,–,–,?
CCOC(=O)C1(CCCc2ccccc2)CCN(C(=O)c2cncs2)CC1,?,–,?,–,–,–
CN(C)C(=O)CSc1nnc(-c2cnccn2)n1C,–,–,–,–,–,–
N=c1n(Cc2ccccc2)c2ccccc2n1CC(O)c1ccco1 (configuration not stated),·,?,–,–,–,?
COc1ccc(C(=O)/C=C/Nc2ccc(S(=O)(=O)Nc3onc(C)c3C)cc2)cc1,–,–,–,77,44,?
CCc1nnc(NC(=O)Nc2ccccc2OC)s1,–,·,–,91,35,–
CCN(CC(=O)N1CCc2ccccc2C1)S(=O)(=O)c1ccc2ccccc2c1,·,–,?,–,–,–
O=C(CN1C(=O)NC(Cc2c[nH]c3ccccc23)C1=O)Nc1cccc(S(=O)(=O)N2CCOCC2)c1 (configuration not stated),?,9.28µM,·,–,–,·
O=C1NC(c2ccccc2)=C(c2nc3ccccc3s2)C(c2ccc(O)cc2)N1 (configuration not stated),2.1µM,7.4µM,–,–,–,–
O=C1c2sc3nc4n(c(=O)c3c2CCC1Br)CCCCC4 (configuration not stated),?,9.3µM,–,53,31,–
Cc1ccc(NC(=O)Nc2ccccc2CC[N+](=O)[O-])cc1,–,–,–,–,16,–
O=C(c1cn(-c2ccc(Cl)c(Cl)c2)nn1)C1CC1,–,–,–,51,37,?
O=C(NNC(=O)c1ccc(Cl)c(Cl)c1)c1cccnc1,–,–,·,–,–,·
O=C(Nc1ccccc1C(=O)Nc1ccc2c(c1)OCO2)c1cccs1,·,–,?,–,17,–
CSc1ccc(C2NC(=O)c3ccccc3N2)cc1 (configuration not stated),·,·,–,·,·,?
CCOc1ccc(C(=O)NC(=S)Nc2ccc(N3CCC(C)CC3)cc2)cc1[N+](=O)[O-],–,–,–,–,–,?
Cn1c(CN2CCCC2)nc2cc(NC(=O)C3CCCCC3)ccc21,–,–,–,–,–,–
CCN(C(=O)COC(=O)c1c(C)nn(-c2ccccc2)c1C)C1CCS(=O)(=O)C1 (configuration not stated),–,–,–,43,16,–
COC(=O)c1c(NC(=O)c2ccc(C)o2)sc2c1CCCCC2,–,–,?,73,50,–
Cc1ccc(/C=N/NC(=O)CSc2nc3ccccc3c(=O)n2-c2ccccc2)s1,?,?,–,–,–,–
SMILES,Pf growth 48h,Pf growth 96h,Lassa entry inh,Shiga inhibitor,Cycloheximide cs,MARV entry inh
CC1(C)CC(=O)c2sc(NC(=O)C3COc4ccccc4O3)nc2C1 (configuration not stated),–,–,·,32,34,·
COc1ccc(Nc2nc3ccccc3c(=O)[nH]2)cc1,2.1µM,4.7µM,·,–,–,·
CCN(CC)c1ccc(C2N(C(=O)N3CCOCC3)CCN2S(=O)(=O)c2ccc(C)cc2)cc1 (configuration not stated),?,·,–,–,–,–
CCCOc1ccc(-c2nc(C#N)c(NCCCn3ccnc3)o2)cc1,10µM,7.4µM,–,–,–,–
COc1ccc(/C=C/C(=O)C(C(N)=O)=C2SCCS2)cc1,–,–,–,49,31,–
CCOc1nc(N2CCOCC2)nc(C)c1[N+](=O)[O-],–,–,?,–,–,?
Clc1ccc(/C=N/Nc2ncnc3ccccc23)cc1Cl,–,?,–,89.7,25.7,?
O=C(CSc1nc2ccccc2c(=O)n1Cc1ccco1)c1ccccc1,–,–,?,–,24,–
CCCCCOc1ccc(/C(C)=N/NC2=NCCN2)cc1,7.4µM,12µM,·,–,–,·
N#CC1=C(SCC(=O)c2cc3ccccc3oc2=O)NC(=O)C(C#N)C12CCCC2 (configuration not stated),–,–,–,–,–,–
CC(=O)c1cccc(NC(=S)Nc2ccc(F)cc2)c1,–,–,·,–,13.0,·
CCc1ccc(NC(=O)CSc2nc3c(sc4ccccc43)c(=O)n2CCN(CC)CC)cc1,·,·,–,·,·,·
Cc1ccc(C)c(NC(=S)NCCN(C2CCCCC2)C2CCCC2)c1,10µM,?,?,–,–,?
CCCCCCCC(=O)N/N=C/c1ccc([N+](=O)[O-])o1,?,?,·,–,–,·
CCCCOc1ccc(CN2CCC(O)CC2)cc1,–,–,–,91,37,–
O=C(NCCSc1c[nH]c2ccccc12)c1ccc(Br)o1,–,2.08µM,–,–,–,–
CCOC(=O)C1(CC)NC(c2ccco2)C2C(=O)N(CC)C(=O)C21 (configuration not stated),–,–,–,–,–,–
O=c1c2ccccc2ncn1CCCSc1ccccc1,–,?,–,–,9.6,?
O=c1[nH]c2ccccc2n1Cc1ccc(F)cc1,–,?,·,–,–,·
Cc1ccccc1-n1cnc2c(sc3nc(N4CCOCC4)c4c(c32)CCCC4)c1=O,10.4µM,?,?,–,–,?
CCCN(CCC)CCCNC(=O)c1cn(CC)c2ccc(S(=O)(=O)N(C)C3CCCCC3)cc2c1=O,9.3µM,10µM,–,–,–,–
CCCc1c(O)nc(SCC(=O)NCCc2ccc(OC)c(OC)c2)[nH]c1=O,–,–,–,–,–,–
COc1ccc(NC2c3ccccc3C(=O)N2c2cccnc2)cc1Cl (configuration not stated),?,?,–,–,–,–
O=C(Nc1cccc(Cl)c1)N1CCN(c2ncccn2)CC1,–,–,–,–,14,–
CC(C)C1OC(c2cccc(NC(=O)c3cccs3)c2)OCC1(C)C (configuration not stated),1.9µM,?,?,–,–,?
COC(=O)C1=C(C(=O)OC)SC2(S1)C(C(=O)OC)=C(C(=O)OC)SC1=C2c2cc(C)cc(C)c2NC1(C)C,5.9µM,?,?,–,–,–
O=C(Nc1ccon1)c1sc2cc(F)ccc2c1Cl,–,–,–,75,33,–
CCOC(=O)C1CCN(Cc2cnc(Oc3ccc(OC)cc3)s2)CC1,–,–,1.5µM,–,–,–
